D1 antagonist: antagonists of human D1 dopamine receptor | P21728 | HEK293 TREx D1 cells, calcium flux, dopamine EC80; hits give low values | activity change, negative = inhibition, % at 10 µM | actives 3.2% (n = 360,000) | AID 504652; in the data active = activity change below about -30%
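Tetracycline-induced HEK293 Trex D1 cells, force-coupled to calcium, dye-loaded; compounds added and read 180 s, then EC80 dopamine added and calcium flux tracked kinetically another 180 s.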
D1 ag: agonists of human D1 dopamine receptor | P21728 | HEK293 T-REx D1 cells, calcium flux, agonist mode | activation, % at 2 µM | actives 1% (n = 360,000) | AID 504660
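Tetracycline-induced HEK293 TREx D1 cells, force-coupled to calcium signalling, were dye-loaded with a no-wash calcium kit. Compound was pin-added after a 10 s baseline. Fluorescence was read kinetically at 1 cycle/s for 180 s, with calcium rises flagged as agonism.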
TRHR PAM: allosteric enhancers of human TRH receptor. P34981. TRHR cells, fluo-8 calcium fluorescence, EC20 TRH enhancement. enhancement, % at 2 µM. actives 0.66% (n = 360,000). AID 493056; in the data active = enhancement above about 30%
Target sequence (P34981 whole entry, looked up): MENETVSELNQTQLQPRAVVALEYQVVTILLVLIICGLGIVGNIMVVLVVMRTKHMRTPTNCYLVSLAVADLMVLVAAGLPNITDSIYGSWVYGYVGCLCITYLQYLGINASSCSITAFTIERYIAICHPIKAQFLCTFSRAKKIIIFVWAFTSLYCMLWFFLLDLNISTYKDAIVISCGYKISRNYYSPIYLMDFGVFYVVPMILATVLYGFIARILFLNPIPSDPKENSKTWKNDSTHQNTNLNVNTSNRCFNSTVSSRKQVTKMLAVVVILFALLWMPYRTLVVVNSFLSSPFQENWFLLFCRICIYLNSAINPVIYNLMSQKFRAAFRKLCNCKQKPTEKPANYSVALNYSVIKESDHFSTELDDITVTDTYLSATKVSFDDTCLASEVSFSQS
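Enhancer read-out: after compound pinning and an initial kinetic agonist-mode read, an EC20 of TRH (10 nM final) was injected and fluo-8 calcium signal (Ex 480/Em 530) followed at 1 s/cycle for 100 cycles in TRHR-expressing cells.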
TRHR ag: activates the human TRH receptor. TRHR cells, calcium flux fluo-8, FDSS agonist mode. actives 0.18% (n = 360,000). AID 493084. activation, % at 2 µM
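Steps: seed TRHR cells overnight; add fluo-8 no-wash Ca dye, RT 30 min–1.5 h; record 10 s baseline; pin-transfer compounds; monitor fluorescence 1 cycle/s for the agonist window. Calcium increases flag candidate agonists.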
D1 potentiator: potentiators of human D1 dopamine receptor. P21728. HEK293 TREx D1 cells, calcium flux, dopamine EC20 potentiation. potentiation, % at 10 µM. actives 0.036% (n = 360,000); in the data active = potentiation above about 30%
Large screens that a line does not name were inactive; ! = not confirmed by another sample. Compounds with a hit are over-represented: about 4.7% of the library has one in this group of screens. Rule as the data show it, unless noted: active = activation above about 30%; inactive = the rest.

COc1ccc(CNC(=O)c2ccc(S(=O)(=O)NCc3ccco3)cc2)cc1	none
CN(CCC#N)C(=O)COC(=O)c1ccc(Cl)cc1O	D1 antagonist -34.3
N#CC(C#N)=C/C(C#N)=C(/N)N1CCN(c2ccc(Cl)cc2)CC1	D1 antagonist -40
CCOc1ccccc1CN1CCN(Cc2[nH]c3ccccc3c2C)CC1CCO (stereo not given)	D1 ag 56
O=C(NC1CCCCCC1)C1CCCN(c2ncccn2)C1 (stereo not given)	none
CN1CCN(CCC(=O)N2c3ccccc3Sc3ccc(C(F)(F)F)cc32)CC1	none
COc1ccc(NC(=O)CSc2nc3[nH]ncc3c(=O)[nH]2)c(OC)c1	none
Cc1cccc(NC(=O)c2cccc(N3C(=O)C4CCC(C)CC4C3=O)c2)c1C (stereo not given)	D1 antagonist -49
CC(C)c1ccc(NC(=O)Cn2c(=O)n(CC3CCC(C(=O)NCCc4ccccc4)CC3)c(=O)c3ccccc32)cc1 (stereo not given)	none
Cc1oc2ncn(CC(C)C)c(=O)c2c1C(=O)N(Cc1ccccc1)C(C)C	none
COC(=O)c1ccc(Cn2nnc3c(=O)[nH]c(C4CCCN(S(=O)(=O)c5ccccc5Cl)C4)nc32)cc1 (stereo not given)	TRHR PAM 30!
CC(C)c1nnc(NC(=O)c2nc(S(=O)(=O)Cc3ccc(F)cc3)ncc2Cl)s1	none
CN1CCN(C(=O)CSc2ccc(C(F)(F)F)cc2[N+](=O)[O-])CC1	D1 antagonist -65
O=C(Nc1ncccn1)C1c2ccccc2Oc2ccccc21	none
CCn1c(=O)c(C(=O)NNC(=O)c2ccccc2Cl)c(O)c2ccccc21	D1 ag 66
COc1ccc(N(CC(=O)NCc2ccccc2)S(=O)(=O)c2c(C)n[nH]c2C)cc1	none
CN(C)c1ccc(C(=O)N/N=C/c2ccccn2)cc1	D1 antagonist -40
COc1ccccc1C(=O)NCc1nnnn1-c1ccc(C)c(C)c1	none
CCOc1ccc(NC(=O)CN(C)C(=O)CC2OC(=O)c3ccccc32)cc1OCC (stereo not given)	none
O=C(Nc1ccc(OCC(F)(F)C(F)F)cc1)c1ccncc1	D1 antagonist -32
O=C(N/N=C/c1ccc(O)cc1O)c1ccc(NC(=O)C2CCCCC2)cc1	none
COc1ccccc1N1CCN(C(=O)c2cccc(S(=O)(=O)N3CCCCCC3)c2)CC1	D1 antagonist -42.5
CN(C)S(=O)(=O)N1CCN(c2cc(Cl)ccc2Cl)CC1	D1 ag 40, TRHR PAM 35
COCc1cc(C)nc(SCC(=O)N2CCC(C)CC2)c1C#N	D1 antagonist -56.8
CCN(CC)CCNC(=O)c1cc2cc3ccc(OC)cc3nc2o1	D1 antagonist -35
Cc1ccc(C(=O)Nc2ccc(Cc3ccncc3)cc2)cc1[N+](=O)[O-]	D1 antagonist -35
Cc1ccccc1CNC(=O)CN1CCSc2ccccc21	D1 antagonist -31
CC(C)(C)C(=O)C1=C(O)C(=O)N(Cc2ccccc2)C1c1ccccc1F (stereo not given)	D1 ag 54
CCOc1ccc(CNC(=O)c2cnc3sc(N4CCOCC4)nn3c2=O)cc1	D1 antagonist -61
CCOC(=O)C1=C(O)/C(=C/c2cc(OC)c(OC)c(OC)c2)N=C1C	D1 antagonist -38
COc1cc(C2c3c(oc4cc(C)c(C)cc4c3=O)C(=O)N2CCCN2CCOCC2)ccc1O (stereo not given)	none
O=C(CNC(=O)c1ccccc1Cl)OC(C(=O)Nc1cc(C(F)(F)F)ccc1Cl)c1ccccc1 (stereo not given)	none
O=C(N/N=C/c1c[nH]c2ccccc12)c1sc2ccccc2c1Cl	D1 antagonist -75
CC(C)COP(=O)(c1ccc(N(C)C)cc1)C(O)c1cccnc1 (stereo not given)	D1 antagonist -86
Cn1sccc1=O	none
OCCNc1c2ccccc2nc2ccccc12	none
CCC(=O)N1CCc2cc(Br)cc(S(=O)(=O)N3CCC(C(=O)Nc4cccc(C)c4)CC3)c21	none
CC(Oc1ccc(C(=O)c2ccccc2)cc1)C(=O)Nc1ccc(S(N)(=O)=O)cc1 (stereo not given)	D1 ag 38
CCC(C(=O)Nc1cccc(C#N)c1)n1nc(-c2ccccc2)ccc1=O (stereo not given)	none
